ARNT TACC3 PPI: disrupts binding between human ARNT and TACC3; Q9Y6A5; AlphaScreen His-ARNT PAS-B/GST-TACC3 binding, luminescence; TACC3 fragment carries E629A point mutation; inhibition, % at 9.99 µM; 0.66% of 390,000 active; AID 623870;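 active = mean inhibition of replicates at least 50% and at least half of replicates each reaching 50%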;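 note: 0% = complete ARNT plus TACC3 wells and 100% = ARNT alone without TACC3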
ERp5 inh: blocks human ERp5 reductase activity on insulin | Q15084 | ERp5 insulin aggregation, absorbance 650 nm, 90 min | inhibition, % at 9.99 µM | 0.05% of 350,000 active;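 active = mean replicate inhibition above about 25%, with every replicate also reaching it, limit read from the data, passing the limit was not always enough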
Target sequence (Q15084 whole entry, looked up): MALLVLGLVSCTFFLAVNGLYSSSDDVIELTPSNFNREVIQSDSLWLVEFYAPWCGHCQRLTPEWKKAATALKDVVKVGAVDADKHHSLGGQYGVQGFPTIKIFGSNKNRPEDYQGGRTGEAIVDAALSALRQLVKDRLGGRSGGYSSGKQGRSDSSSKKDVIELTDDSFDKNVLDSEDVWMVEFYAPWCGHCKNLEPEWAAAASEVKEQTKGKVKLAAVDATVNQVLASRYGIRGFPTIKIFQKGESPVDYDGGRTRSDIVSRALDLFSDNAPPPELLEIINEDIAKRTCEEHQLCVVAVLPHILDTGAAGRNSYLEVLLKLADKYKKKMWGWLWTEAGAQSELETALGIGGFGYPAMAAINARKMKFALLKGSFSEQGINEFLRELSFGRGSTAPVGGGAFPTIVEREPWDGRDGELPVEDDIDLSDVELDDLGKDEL
PDI turbidity: PDI (human) enzyme inhibition. PDI insulin aggregation turbidity, A650, 90 min. inhibition, % at 10 µM. P07237. 0.052% of 350,000 active;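 active = mean inhibition across replicates of 30% or more, whatever share of single replicates reach that level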
ALR inh: human ALR oxidase inhibition via reduced H2O2; AID 485317; 3.8% of 290,000 active; P55789; inhibition, % (concentration not given with the values); purified ALR, DTT oxidation, H2O2 HRP-luminol luminescence;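 active = mean replicate inhibition above about 79%, with every replicate also reaching it, limit read from the data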
Target sequence (P55789 whole entry, looked up): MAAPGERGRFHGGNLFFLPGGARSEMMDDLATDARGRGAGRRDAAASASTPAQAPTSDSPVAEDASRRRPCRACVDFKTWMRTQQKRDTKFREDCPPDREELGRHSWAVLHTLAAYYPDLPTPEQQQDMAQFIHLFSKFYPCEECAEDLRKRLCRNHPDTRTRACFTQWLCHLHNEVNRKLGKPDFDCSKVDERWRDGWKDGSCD
PglD DTNB: PglD (C. jejuni) enzyme inhibition | purified PglD enzyme, DTNB colorimetric CoA detection | inhibition, % at 12.5 µM | 0.098% of 360,000 active; in the data active = inhibition above about 16%, passing the limit was not always enough
NRP1-CendR mod: alters CendR peptide binding to human NRP-1 | inhibition, % at 25 µM | 0.85% of 360,000 active | AID 602438 | FAM-RPARPAR peptide binding to NRP-1, fluorescence polarization | O14786;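 active = inhibition or corrected inhibition above about 18%, plus a signal ratio from 0.5 to 1.5, limit read from the data, passing the limit was not always enough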
PglD confirm: confirmation of Campylobacter jejuni PglD acetyltransferase inhibitors; shares compounds with PglD DTNB; Purified C. jejuni PglD, DTNB absorbance 412 nm; inhibition, % at 20 µM; 320 tested, under 10 active; AID 743156;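 active = mean inhibition across replicates of at least 20% with every single replicate also at 20% or more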;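 note: initial rate of CoA release by acetyl transfer from AcCoA to the UDP-4-amino sugar; 0% = median of neutral control wells and 100% = median of positive control wells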
ARNT Alpha ctr-1: AlphaScreen artifact in ARNT/TACC3 counter-screen | shares compounds with ARNT TACC3 PPI | His-ARNT PASB-GST AlphaScreen artifact counter-screen, luminescence | AC50, µM (titrated, usually from 68 µM), for inactives: top-dose activity change, negative = signal decrease | 50% of 1,200 active;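 active = every separate test run was called active for a drop in luminescence, with AC50 within twice the top valid dose, actives reach about 71 µM in these data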
ARNT Alpha ctr-2: produces AlphaScreen artifacts in ARNT-TACC3 counter-screen. AID 720564. shares compounds with ARNT TACC3 PPI. Dual-tagged His-ARNT PASB-GST AlphaScreen artifact counter-screen. 70% of 45 active. AC50, µM;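 active = luminescence drop, with half-maximal potency fitted within twice the sample's top valid dose, cut at about 70 µM in these data; inactive = the rest, including signal moving the wrong way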
Active calls of the source: *; i = inactive; . = not tested or not shown; [ ] = another dose, or the depositor's remark. The entries come from a sample that favours hits as a whole.

SMILES | ARNT TACC3 PPI | ERp5 inh | PDI turbidity | ALR inh | PglD DTNB | NRP1-CendR mod | ARNT Alpha ctr-1 | others
CC1(C(=O)NCCN2CCOCC2)C=CCN1C(=O)c1ccccc1 (centres undefined) | -6 | -7 | 1 | 5 | 2 | 10 | .
Cc1[nH]c(=O)[nH]c(=O)c1/C=N/NC(=O)[C@H](C)NC(=O)OC(C)(C)C | 54* | . | -1 | -3 | 5 | -1 | -4%
C[C@@H]1CCCCO[C@@H](CN(C)Cc2ccc3c(c2)OCO3)[C@@H](C)CN([C@@H](C)CO)C(=O)c2cc(NC(=O)CCCN(C)C)ccc2O1 | 12 | -7 | . | . | 0 | . | .
COc1ccc(OC)c(C(=O)CN2CCN(S(=O)(=O)c3ccc(Br)cc3)CC2)c1 | -3 | . | 24 | -18 | 21* | 0 | . | PglD confirm=3
O=C(O)c1cn[nH]c1-n1cnnn1 | 61* | . | 14 | -16 | -1 | 5 | -9%
C[C@H](CO)N1C[C@H](C)[C@@H](CN(C)Cc2ccccc2)Oc2ncc(C#CC3(O)CCCC3)cc2C1=O | -1 | 18 | . | . | 2 | . | .
COc1cc(NC(=O)COC(=O)CSc2cc(C)ccc2C)c(C)cc1[N+](=O)[O-] | -3 | 3 | 14 | . | 22* | -3 | . | PglD confirm=-6
OCCN1CCOCCN(CCO)CCOCC1 | 7 | . | -1 | . | 21* | 8 | . | PglD confirm=-31
CCN(CC)C(=O)CSc1nnc(-c2ccccn2)n1-c1ccc(C)c(C)c1 | 52* | . | 1 | -9 | 1 | -2 | -9%
O=C(c1ccc2c(c1)OCO2)N1CC2(C1)[C@@H](c1ccccc1)[C@@H](CO)N2C(=O)C1CCCC1 | . | -4 | . | . | . | . | .
C[C@@H]1CN([C@H](C)CO)C(=O)c2cccc(NC(=O)Nc3ccc4c(c3)OCO4)c2O[C@H]1CN(C)S(C)(=O)=O | -2 | -4 | . | . | 1 | . | .
C[C@H]1CN([C@@H](C)CO)C(=O)c2cc(NS(=O)(=O)c3ccccc3)ccc2O[C@@H]1CN(C)C(=O)Nc1cccc2ccccc12 | -2 | 3 | . | . | 1 | . | .
C[C@@H]1CN([C@@H](C)CO)C(=O)Cc2cc(NS(C)(=O)=O)ccc2O[C@@H]1CN(C)S(=O)(=O)c1ccccc1 | -11 | 6 | . | . | 0 | . | .
CC1CCCCN1C(=O)CSCC(=O)Nc1nc(-c2cccs2)cs1 (centres undefined) | 0 | -1 | . | 3 | 5 | -5 | .
Cc1nnc(-c2ccccc2)c(=O)n1/N=C/c1c(O)ccc2ccccc12 | 62* | . | 1 | -20 | . | -66 | 64µM*
O=C(CSc1ccc(-c2ccccn2)nn1)Nc1nccs1 | 61* | 0 | 0 | -10 | . | -1 | 60µM* | ARNT Alpha ctr-2=4.7*
COc1ccccc1Nc1cc2cc(Br)ccc2c(=O)[nH]1 | 55* | 8 | 29 | -19 | -2 | -44 | -26%
COc1ccc(NC(=O)N[C@H]2CC[C@H](CCn3cc(-c4ccccn4)nn3)O[C@@H]2CO)cc1 | 20* | 7 | . | . | -1 | . | 36µM*
O=C(CN1CCCCC1)Nc1ccc(NC(=O)c2ccccc2Cl)cc1Cl | -2 | -1 | -10 | -6 | 20* | 9 | . | PglD confirm=-2
COc1cccc(C2CC(c3ccc(Cl)cc3)n3nc(N)nc3N2)c1 (centres undefined) | -1 | -1 | . | 1 | 26* | 6 | . | PglD confirm=4
Cc1nnc(NC(=O)C2CCN(S(=O)(=O)c3cc([N+](=O)[O-])ccc3Cl)CC2)o1 | 52* | 2 | 13 | . | 3 | 5 | -20%
c1ccc(-c2nnc(-c3ccccn3)nc2NCCc2ccccn2)cc1 | . | . | . | . | . | . | 1.8µM*
Clc1ccc(OCc2nc(-c3ccccn3)n[nH]2)cc1 | 66* | . | 4 | -3 | 3 | -15 | 28µM*
C=CCNC(=S)Nc1ccc(C(N)=O)cc1 | 0 | 1 | 1 | -10 | . | 0 | .
CC(=O)Nc1ccc(C2=NNC(=NCC3CCCO3)SC2)cc1 (centres undefined) | 8 | 4 | 5 | . | -1 | -12 | .
SMILES | ARNT TACC3 PPI | ERp5 inh | PDI turbidity | ALR inh | PglD DTNB | NRP1-CendR mod | ARNT Alpha ctr-1 | others
CCC1=C(OC(=O)N(CC)CC)N2C(=O)OC(=NCCOC)[C@]2(Cc2ccccc2)[C@H]2C1=CC[C@H]1C(=O)N(CC)C(=O)[C@H]12 | -7 | -2 | 0 | -56 | -5 | 19 | .
CNC[C@@H]1OCCCC[C@@H](C)Oc2ccc(NS(C)(=O)=O)cc2C(=O)N([C@@H](C)CO)C[C@@H]1C | -1 | 1 | . | . | 3 | . | .
CO[C@@H]1CN(C)C(=O)c2ccc(NC(=O)c3ccccn3)cc2OC[C@@H](C)N(C(=O)C2CC2)C[C@H]1C | 57* | 0 | . | . | 5 | . | 32µM*
Cc1ccc(C(=O)Nc2nc(-c3ccccc3)cs2)o1 | . | . | . | . | . | . | . | ARNT Alpha ctr-2=i
O=c1cc(CSc2ccc(Cl)cc2)nc(-c2ccccn2)[nH]1 | 61* | 4 | -8 | -11 | 2 | 9 | 53µM*
O=S(=O)(N[C@H]1CC[C@@H](CCn2cc(-c3ccccn3)nn2)O[C@@H]1CO)c1cccc(Cl)c1 | 95* | 2 | . | . | 7 | . | 48µM*
Cc1ccc(O)c(NC(=O)CN(C)S(=O)(=O)c2ccc(Cl)cc2)c1 | -7 | -5 | 0 | 3 | 30* | 3 | . | PglD confirm=5
COc1ccccc1CNC(=O)CSc1ccc(-c2ccccn2)nn1 | 73* | -3 | 0 | -2 | . | -9 | 59µM*
COc1ccc(/C(C)=N/Nc2ccc(C(=O)O)cc2)cc1OC | 4 | . | 5 | . | 58* | -7 | . | PglD confirm=0
CCCN(C)C[C@@H]1Oc2cc(C#Cc3ccccc3OC)ccc2S(=O)(=O)N([C@H](C)CO)C[C@@H]1C | 20 | 5 | . | . | 0 | . | .
C[C@H]1CN([C@@H](C)CO)C(=O)c2cc(NC(=O)Nc3cccc4ccccc34)ccc2O[C@@H]1CN(C)S(=O)(=O)c1ccc(Cl)cc1 | -8 | 2 | . | . | -2 | . | .
O=C(Oc1c(CN2CCOCC2)cc(Cl)c2cccnc12)c1ccccc1 | 52* | -10 | 7 | -16 | . | -4 | -36%
O=C(Cc1c[nH]c2ccccc12)N/N=C/c1ccc(F)cc1 | -2 | . | 9 | -3 | 2 | 15 | .
Cc1ccc(C(=O)Nc2nc(-c3ccccn3)cs2)o1 | 60* | 8 | 5 | -1 | . | -1 | 23µM* | ARNT Alpha ctr-2=9.9*
O=C(CSc1ccc2ccccc2c1)Nn1cnnc1 | -10 | . | 14 | 51 | 7 | 1 | .
COc1ccc(Br)cc1/C=N/Nc1ccccn1 | . | 3 | 3 | -2 | 3 | 4 | .
Cc1cccc(/C=N/NC(=O)c2ccc3c(c2)OCCO3)c1O | 14 | 9 | -6 | 14 | -3 | -4 | .
COc1ccc(/C(O)=C2/C(=O)C(=O)N(CCCN3CCOCC3)C2c2ccc(Cl)cc2)cc1 (centres undefined) | . | 3 | 19 | . | 24* | -3 | . | PglD confirm=-1

Assay outcomes (PubChem)
